Screens as filed in PubChem.
This is a sample that favours compounds with a hit; in the whole collection about 4.2% have one here.
ssDAF-12 act: S. stercoralis DAF-12 activation, primary screen; HEK293 ssDAF-12/GRIP1 lit1-tk-luc reporter, luminescence; % of 3 µM dafachronic acid response; activation, % at 6.8 µM; 370,000 tested, 1% active;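 active = activation above the mean over all tested compounds plus 3 SD, cut at about 0.9% in these data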;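 note: 0% = DMSO-only wells and 100% = 3 µM delta7-dafachronic acid wells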
hcDAF-12 act: H. contortus DAF-12 activation, primary screen; HEK293 hcDAF-12 lit1-tk-luc reporter, luminescence; 0% DMSO, 100% Δ7-dafachronic acid; 370,000 tested, 1.4% active; activation, % at 6.8 µM;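 active = activation above the mean of all tested compounds plus 3 SD, cut at about 5.5% in these data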;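 note: 100% = response to 3 µM Δ7-dafachronic acid high control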
esBAF inh: blocks esBAF chromatin remodeling in mouse ES cells; Bmi1-luciferase knock-in reporter, 24 h; 100% = twice the neutral-well signal; reporter increase, % at 12.5 µM; 350,000 tested, 2% active; AID 602393; in the data active = activation above about 40%; inconclusive = no clear call, values can overlap the other calls;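 note: 0% = median of the plate's neutral control wells and 100% = double that signal; a rise in the Bmi1 reporter signal indicates esBAF inhibition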
DAX1 inh: blocks DAX1 repression of SF-1 activated StAR promoter | 370,000 tested, 1.1% active | HEK293T StAR-luciferase reporter, SF-1/DAX-1 repression relief | inhibition, % at 6.8 µM | AID 652010;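 active = inhibition above the mean over all tested compounds plus 3 SD, cut at about 3.6% in these data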;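 note: 0% = DAX-1 cells with DMSO and 100% = cells lacking DAX-1 with DMSO; higher inhibition means more luminescence from relief of DAX-1 repression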
hgDAF-12 ag: activates the H. glycines DAF-12 receptor ligand-binding domain. HEK293 GAL4-hgDAF12 UAS-luciferase reporter, agonist luminescence; normalized to butyrate control. activation, % at 6.8 µM. AID 687014. 370,000 tested, 1.8% active;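 active = activation above a cutoff set at the mean of all screened compounds plus 3 SD, cut at about 10% in these data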;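 note: 0% = DMSO wells and 100% = sodium butyrate wells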
Wnt act: Wnt/beta-catenin pathway activation | Wnt/beta-catenin reporter cell assay, activator, plate reader | activation, % at 9.35 µM | 300,000 tested, 1.2% active | AID 743398; in the data active = activation above about 30%, passing the limit was not always enough; inconclusive = no clear call, values can overlap the other calls;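 note: 0% = neutral control wells and 100% = positive control wells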
LXR ag: activates human LXR-beta, counter-screen for hcDAF-12 agonists | shares compounds with hcDAF-12 act | HEK293 Gal4-LXR tk-luc reporter, luminescence, 24 h; normalized: DMSO 0%, positive control 100% | activation, % at 6.8 µM | 3,400 tested, under 10 active | AID 743027;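 active = mean percent activation of the reporter above a cutoff set as the average over tested compounds plus their standard deviation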
Target sequence (P55055 whole entry, looked up, the tested form may be a part): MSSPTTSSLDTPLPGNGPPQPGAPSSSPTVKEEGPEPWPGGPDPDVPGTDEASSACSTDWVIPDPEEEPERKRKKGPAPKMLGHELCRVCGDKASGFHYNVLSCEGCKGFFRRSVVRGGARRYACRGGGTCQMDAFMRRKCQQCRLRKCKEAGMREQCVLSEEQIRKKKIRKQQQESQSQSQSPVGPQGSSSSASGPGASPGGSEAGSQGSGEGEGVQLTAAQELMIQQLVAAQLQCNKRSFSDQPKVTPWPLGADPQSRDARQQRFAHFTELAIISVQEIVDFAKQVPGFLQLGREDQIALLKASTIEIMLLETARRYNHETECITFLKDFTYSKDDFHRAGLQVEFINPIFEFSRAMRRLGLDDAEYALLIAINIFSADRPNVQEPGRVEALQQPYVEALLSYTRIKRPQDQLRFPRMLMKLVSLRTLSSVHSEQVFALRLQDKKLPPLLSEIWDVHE
hcDAF12 conf: confirmation of H. contortus DAF-12 agonists | shares compounds with hcDAF-12 act | 3,400 tested, 61% active | HEK293 hcDAF-12 lit1-tk-luc reporter, luminescence; % of Δ7-dafachronic acid response | AID 743032 | activation, % at 6.8 µM;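 active = mean activation across triplicate tests above the threshold derived from the earlier primary screen, cut at about 5.5% in these data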;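 note: 0% = DMSO only wells and 100% = 3 µM Δ7-dafachronic acid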
hgDAF12 conf: confirmation of H. glycines DAF-12 agonists | shares compounds with hgDAF-12 ag | HEK293 GAL4-hgDAF12 luciferase reporter, agonist mode; percent of butyrate response | activation, % at 6.8 µM | 3,300 tested, 80% active | AID 743050;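 active = mean activation over triplicate wells above the hit cutoff derived from the earlier primary screen, cut at about 11% in these data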;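 note: 0% = DMSO low control and 100% = 2 mM sodium butyrate high control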
LXRb DAF12 ctr: counter-screen for DAF-12 agonists: agonists of human LXR-beta; HEK293 Gal4-LXR luciferase reporter, 24 h; 3,300 tested, under 10 active; activation, % at 6.8 µM; shares compounds with hgDAF-12 ag;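 active = mean activation of the triplicate above a set limit carried over from the primary screen, none filed active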
* marks the source's active call; other numbers are inactive results; ? = inconclusive; . = not tested or not shown.

SMILES | ssDAF-12 act | hcDAF-12 act | esBAF inh | DAX1 inh | hgDAF-12 ag | Wnt act | LXR ag | hcDAF12 conf | hgDAF12 conf | LXRb DAF12 ctr
CSc1ccc(NC(=O)Nc2cc(C)ccn2)cc1 | 0.9* | 7.0* | -65 | 3 | 19* | 29 | 2 | 9.5* | 18* | 1
Cc1cc2nc(-c3ccc(SCC(=O)Nc4ccc5c(c4)OCCO5)nc3)[nH]c2cc1C | 0 | 7.3* | 3 | 3 | 15* | ? | 1 | 4 | 15* | 1
O=C(NC1CCC1)[C@@H]1[C@@H](CO)[C@@H]2Cn3c(cccc3=O)[C@@H]2N1CC1CCOCC1 | . | . | -4 | . | . | . | . | . | . | .
CN(C)C(=O)C[C@@H]1C=C[C@@H](NC(=O)C2CC2)[C@@H](CO)O1 | . | . | 1 | . | . | . | . | . | . | .
N/C(=N\OC(=O)c1cccc2ccccc12)c1ccccn1 | 3.5* | 15* | . | 2 | 14* | 2 | 1 | 14* | 11* | 1
COc1cccc(-c2cn(CC[C@@H]3CC[C@H](NC(=O)CC4CC4)[C@@H](CO)O3)nn2)c1 | . | . | -3 | . | . | . | . | . | . | .
O=c1cc(-c2ccccc2)[nH]c2nc3ccccc3n12 | 1.5* | 11* | -7 | 3.7* | 14* | 47* | 2 | 15* | 19* | 1
CCOc1ncccc1C(=O)OCC(=O)Nc1ccc(-c2nc3ccc(C)cc3s2)cc1 | 1.0* | 7.5* | . | 4.4* | 18* | . | 2 | 5.7* | 18* | 1
Cc1ccc(S(=O)(=O)Nc2ccc(-c3csc(-c4ccccc4)n3)cc2)cc1 | -2 | -2 | . | -1 | -1 | 0 | . | . | . | .
O=[N+]([O-])c1ccc(N=Cc2sc3ccccc3c2O)cc1 | -1 | -1 | 0 | 0 | 0 | . | . | . | . | .
COCCNC(=O)C[C@@H]1CC[C@H]2[C@H](COc3ccc(NC(=O)COC)cc3C(=O)N2C)O1 | . | . | -1 | . | . | . | . | . | . | .
O=C(Nc1ccccc1)C(=O)c1c[nH]c2ccccc12 | 4.4* | 15* | 6 | 2 | 15* | ? | 2 | 17* | 25* | 1
COC(=O)C[C@H]1CC[C@H]2[C@@H](COc3ccc(NC(=O)Nc4ccc(Cl)cc4)cc3C(=O)N2C)O1 | . | . | 1 | . | . | . | . | . | . | .
N/C(=N\OC(=O)c1cccs1)c1ccccc1 | 2.3* | 7.4* | 18 | 1 | 16* | 14 | 1 | 3 | 15* | 1
N#C/C(=C\c1cccs1)c1nc2ccccc2[nH]1 | 0 | 2 | . | 0 | 4 | . | . | . | . | .
Clc1ccc(-c2nc3nc4ccccc4nc3n2Cc2ccco2)cc1 | 1.1* | 8.4* | -5 | 3 | 14* | . | 1 | 5.8* | 7 | 0
CN(C)S(=O)(=O)c1ccc(C(=O)Nc2nnc(SCC(=O)N3CCOCC3)s2)cc1 | -1 | 0 | -6 | 0 | 0 | . | . | . | . | .
COCCc1nc2ccc(C(=O)N3CCCCC3COC)cc2o1 (stereo unspecified) | 0 | -3 | 13 | 1 | 1 | 2 | . | . | . | .
Cc1cc(C)n2c(Nc3ccc4c(c3)OCCO4)c(-c3cc4ccccc4o3)nc2n1 | -3 | -4 | . | -5 | -10 | -7 | . | . | . | .
COc1ccc(Oc2nc(-c3cccnc3)nc3ccccc23)cc1 | 0 | 0 | -11 | 0 | 1 | 2 | . | . | . | .
O=[N+]([O-])c1cccc(-c2csc(Nc3ccccc3)n2)c1 | 0.9* | 6.8* | 52* | 0 | 14* | 9 | 1 | 8.0* | 17* | 0
CCCOc1ccc(-c2nc(OC)c3ccccc3n2)cc1 | 2.6* | 16* | . | 4.1* | 17* | . | 0 | 4 | 3 | 0
CC(=O)c1c(C)[nH]c(C(=O)COC(=O)COc2ccccc2F)c1C | -2 | -1 | -6 | 0 | -1 | -1 | . | . | . | .
Cn1c(SCc2ccccc2F)nc2cccnc21 | 0 | 8.0* | 43* | 2 | 14* | . | 1 | 5.7* | 18* | 1
O=C(C[C@@H]1CC[C@H]2[C@@H](COC[C@H](O)CN2Cc2cc(F)ccc2F)O1)NCc1ccc(Cl)cc1 | . | . | -4 | . | . | . | . | . | . | .
SMILES | ssDAF-12 act | hcDAF-12 act | esBAF inh | DAX1 inh | hgDAF-12 ag | Wnt act | LXR ag | hcDAF12 conf | hgDAF12 conf | LXRb DAF12 ctr
COc1ccc(S(=O)(=O)N(C)C[C@@H]2Oc3c(NC(=O)c4ccncc4)cccc3C(=O)N([C@@H](C)CO)C[C@H]2C)cc1 | . | . | 2 | . | . | . | . | . | . | .
CCc1ccc(C2CC(c3ccco3)=NN2S(C)(=O)=O)cc1 (stereo unspecified) | 1.3* | 9.2* | -24 | 3 | 18* | . | 1 | 8.9* | 18* | 1
COC(=O)Cn1cc(/C=C/c2cc[n+](C)cc2)c2ccccc21 | -1 | 0 | -3 | 0 | 1 | -1 | . | . | . | .
Cc1ccc(-c2nc3nc4ccccc4nc3n2Cc2ccco2)cc1 | 1.4* | 11* | . | 5.1* | 16* | 20 | 1 | 8.8* | 14* | 1
CC1=NC(=O)C(N=Nc2cccc(O)c2)N1c1ccccc1 (stereo unspecified) | 0 | 9.3* | 36 | 1 | 14* | . | 1 | 12* | 16* | 1
C=CCN(CC=C)CCOc1cc(C)ccc1[N+](=O)[O-] | -1 | -2 | . | -1 | -1 | 0 | . | . | . | .
N#Cc1cccc(Cn2nnc(-c3ccccc3)n2)c1 | -1 | -2 | 24 | -1 | 1 | 0 | . | . | . | .
COc1ccc(/C=C(\C#N)C(=O)OCC(=O)NC(C)c2ccccc2)cc1 (stereo unspecified) | -1 | -1 | . | 0 | -1 | . | . | . | . | .
Cc1ccccc1-c1cc(-c2ccccc2O)n[nH]1 | 1.4* | 11* | -29 | 4 | 16* | 55* | 1 | 8.1* | 18* | 1
Clc1ccc(-c2nnc(C3CCCCC3)o2)cc1 | -1 | -2 | 37 | 0 | 4 | 27 | . | . | . | .
O=C(N/N=C/c1ccccn1)c1ccncc1 | -1 | 3 | 37 | 0 | 3 | -1 | . | . | . | .
CO[C@H]1CN(C)C(=O)c2ccc(NC(=O)Nc3cccc(F)c3)cc2OC[C@@H](C)N(C(=O)C2CC2)C[C@@H]1C | . | . | 9 | . | . | . | . | . | . | .
CCOC(=O)/C(=N\Nc1ncnc2ccccc12)c1ccc(C)cc1 | 2.5* | 19* | -57 | 2 | 21* | 4 | 2 | 19* | 20* | 1
Cc1ccc2c(c1)N=C(c1ccccc1)CC(C(Cl)Cl)=N2 | 1.8* | 15* | -39 | 2 | 14* | 18 | 1 | 8.1* | 19* | 1
